# Measured values taken from PubChem BioAssay (NCI).
# The panel holds about 83,000 compounds, 20% with a hit somewhere; the sample as a whole holds those more often.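 Cells were grown in 96-well plates and exposed to the test compound at a single concentration for 48 hours; results are reported as percent growth, with values below 10 considered active.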 A number with no mark means an inactive call. The source made the active and inactive calls.
# How the values were obtained:
# Assay in all cases: NCI-60 one-dose screen, 48 h (100 = growth as untreated, 0 = no growth, -100 = all killed)
# Conditions in all cases: 10 µM unless noted
# [1] = system: NCI-H23 lung
# [2] = system: NCI-H226 lung
# [3] = system: NCI-H322M lung
# [4] = system: HOP-62 NSCLC
# [5] = system: NCI-H460 lung
# [6] = system: HOP-92 NSCLC
# [7] = system: NCI-H522 lung
# [8] = system: A549/ATCC NSCLC
# [9] = system: 786-0 renal
# [10] = system: COLO 205 colon
# [11] = system: DU-145 prostate
# [12] = system: K-562 leukemia
# [13] = system: MALME-3M melanoma
# [14] = system: MDA-MB-231 breast
# [15] = system: RXF 393 renal
# [16] = system: SF-268 CNS
# [17] = system: SF-295 CNS
# [18] = system: SF-539 CNS
# [19] = system: UACC-257 melanoma
# [20] = system: M14 melanoma
Compound,growth [1],growth [2],growth [3],growth [4],growth [5],growth [6],growth [7],growth [8],growth [9],growth [10],growth [11],growth [12],growth [13],growth [14],growth [15],growth [16],growth [17],growth [18],growth [19],growth [20]
Nc1ncnc2c1c(C(F)(F)F)cn2[C@@H]1O[C@H](CO)[C@@H](O)[C@H]1O,2.27% (active),-13.8% (active),19.5%,-4.3% (active),7.65% (active),-12.8% (active),-14.1% (active),10.5%,13.5%,-42.1% (active),17.9%,5.69% (active),-16.9% (active),15.7%,-45.2% (active),7.4% (active),7.79% (active),-31.7% (active),-5.51% (active),2.76% (active)
COc1ccc(/C=C2/C(=O)Nc3cc(Cl)c(-c4csc(N)n4)cc32)cc1,58%,69.2%,68.3%,50.1%,42.7%,43.1%,21.6%,48.5%,62.3%,33.7%,67.5%,13.6%,75.1%,27.3%,59.7%,58.7%,52.4%,37.8%,82.7%,29.9%
c1ccc(-c2nc3sc(C(c4ccccc4)c4ccccc4)nn3c2-c2ccccc2)cc1,92.2%,99.6%,93.6%,89.9%,95.6%,77.9%,95.3%,85.3%,94.9%,86.8%,99.9%,106%,86.4%,97.8%,109%,92.6%,98.6%,98%,92.2%,92%
COc1cc2c(/C=C3/C(=O)Nc4ccc(O)cc43)c(Cl)n(Cc3cc(OC)c(OC)c(OC)c3)c2cc1C,41.9%,65.5%,48.8%,40.1%,4.32% (active),-5.18% (active),0.662% (active),16.3%,15.8%,4.15% (active),20.4%,-30.7% (active),2.88% (active),61%,-20.9% (active),24%,38.9%,-16.7% (active),20.5%,11.5%
Cc1ccc(NC(=O)CN2CCOCC2)cc1Cl,101%,92.8%,93.4%,91%,100%,80.8%,76.5%,95.3%,95%,102%,102%,94.7%,102%,96%,104%,103%,94.3%,98.7%,88.1%,100%
CC(=O)N[C@@H](CNC(=O)c1cc(NC(=O)c2cc(NC(=O)c3cc(NC(=O)c4nccn4C)cn3C)cn2C)cn1C)CC(=O)Nc1cn(C)c(C(=O)Nc2cc(C(=O)Nc3cc(C(=O)Nc4cc(C(=O)NCCCN(C)CCCNC(=O)c5cccc(C(=O)O)c5)n(C)c4)n(C)c3)n(C)c2)n1,89.9%,58.4%,57%,91.6%,10.6%,106%,39%,-10.7% (active),82.7%,45.1%,53.3%,105%,122%,113%,97.6%,95.9%,47.8%,107%,113%,89.9%
COc1ccc(-c2ccc(NC(=O)Nc3ccc(Cl)c(C(F)(F)F)c3)c(C)n2)cc1,30.9%,65.2%,71.4%,62.1%,30.9%,27%,24.8%,38.7%,56.1%,80.1%,54.5%,16.7%,82.6%,85%,81.4%,73.7%,47%,81.3%,57.1%,31.9%
COc1ccccc1P(c1ccccc1OC)c1ccccc1OC,250%,105%,87.5%,113%,94.8%,70%,92.4%,82.2%,106%,87.1%,109%,107%,104%,101%,102%,109%,97.3%,101%,78.1%,101%
Cc1ccc2[nH]c3nc4cccnc4c(C)c3c2c1,36.5%,77.9%,44.4%,63.2%,11.4%,115%,70.3%,74.5%,107%,101%,102%,89.1%,127%,37.1%,84.7%,92.3%,99.9%,76.2%,112%,103%
COc1ccc(Cl)cc1NC(=O)c1cc2c([nH]1)-c1nc(NC(=O)C(C)C)sc1CC2,83.5%,79.5%,92.8%,75.3%,106%,90%,63.7%,91.1%,105%,102%,96.2%,76.4%,104%,113%,109%,94.9%,101%,26%,92.7%,101%
O=C(Nc1ccc(-n2ccc3c(NC(=O)c4ccccc4)nccc32)cc1)Nc1ccc(Cl)c(Cl)c1,42.4%,68%,-5.58% (active),-58.1% (active),-65.4% (active),-6.97% (active),-58.6% (active),-75.8% (active),-84% (active),-53.4% (active),-32.6% (active),-27.3% (active),-46.9% (active),-65.2% (active),-93.9% (active),1.8% (active),-67% (active),-58.6% (active),-69% (active),-69.8% (active)
CC(=O)N1N=C2N(Cc3ccccc3)C(=O)c3c(sc4c3CCCC4)N2C1c1cn(-c2ccccc2)nc1-c1ccc(Cl)cc1 (stereo not given),88.6%,91.9%,97.9%,98.6%,111%,81%,101%,95.9%,92.6%,101%,112%,93.4%,99.9%,99.1%,101%,100%,109%,92.6%,113%,100%
NS(=O)(=O)c1ccc(-n2nc(-c3ccc(Cl)cc3)ccc2=O)cc1,91.1%,103%,110%,94.3%,98%,90.9%,16%,95.4%,92.9%,113%,102%,45.9%,113%,118%,95.6%,96.5%,-4.7% (active),84.4%,96.6%,96.2%
O=C(Nc1ccc(-n2ccc3c(NC(=O)c4ccccc4)nccc32)cc1)c1cccc(C(F)(F)F)c1,50%,63.9%,48.8%,46.2%,2.21% (active),47.4%,12.2%,13%,18.3%,35.8%,45.2%,15.3%,44.3%,51.4%,-8.11% (active),26.9%,11.3%,16.8%,44.4%,27.6%
NC(=S)NNC1CCCCC1,97.6%,91.1%,87.7%,83.2%,104%,88.7%,72.3%,74.5%,99.3%,100%,109%,87.6%,97.3%,92.1%,107%,97.4%,96.4%,96.4%,80.1%,98.4%
CN(C)c1ccc(/C=N/n2c(-c3cc(F)c(Cl)cc3Cl)nn(CN3CCOCC3)c2=S)cc1,101%,97.2%,94.9%,87.1%,121%,75.2%,74.1%,101%,101%,108%,106%,82.7%,87.6%,99.8%,110%,119%,96.1%,97.1%,91.9%,82.6%
COc1ccc2c(c1)C(=O)/C(=C/c1ccc(OCC(=O)c3ccc(Cl)cc3)cc1)O2,97.1%,80.7%,102%,121%,106%,50.6%,-64.2% (active),99.2%,115%,123%,104%,-42.3% (active),80%,68.8%,74.5%,108%,73.7%,96%,75.1%,83.9%
c1ccc(CNCCN(CCNCc2ccccn2)Cc2ccc3ccccc3c2)nc1,21.5%,-17.9% (active),12.2%,-17.4% (active),-7.2% (active),-7.66% (active),14.1%,-14.5% (active),-46.4% (active),-5.97% (active),13.7%,-0.99% (active),24.6%,4.02% (active),45.1%,19%,-35.6% (active),-34.8% (active),31.7%,-49.4% (active)
COc1ccc(C(=O)NC(=O)Nc2ccc3c(c2)NC(=O)/C3=C\c2[nH]c(C)c(C(=O)O)c2C)cc1,18.1%,83.9%,94.2%,96.2%,100%,-1.09% (active),7.54% (active),98%,16.8%,88.1%,71.1%,79.3%,41.9%,86.8%,49.1%,61.4%,105%,72.9%,107%,90.5%
Nc1ncnc2c1ccn2-c1cccc(NC(=O)c2cccc(C(F)(F)F)c2)c1,90.6%,70.2%,55.8%,91.7%,45.8%,-1.72% (active),56.2%,50.7%,101%,75.7%,81.8%,59%,98.4%,58.4%,58.5%,67.5%,36.4%,64.4%,93.2%,83.9%
O=c1c2ccccc2[nH]n1Cc1ccc2c(c1)OCO2,106%,92.6%,97.6%,97.1%,0.543% (active),90.2%,99.4%,99.6%,93.3%,116%,112%,95.9%,100%,114%,103%,101%,104%,98.1%,97%,104%
COc1ccc(C[C@H](N)C(=O)N[C@@H]2[C@@H](CO)OC(n3cnc4c(N(C)C)ncnc43)[C@@H]2O)cc1 (stereo not given in full),-39.4% (active),-65.2% (active),-65.2% (active),-57.8% (active),-67% (active),-67.1% (active),-68.7% (active),-57.9% (active),-87.6% (active),-63.2% (active),-7.63% (active),-11.4% (active),-78.1% (active),-10.1% (active),-86.6% (active),-42.5% (active),-43% (active),-42.9% (active),-64.7% (active),-85.5% (active)
CN(C)CC/C=C1\c2ccccc2Sc2ccc(Cl)cc21,80%,102%,72.1%,75.6%,77.2%,36.7%,67.5%,74.9%,58.2%,-40.1% (active),90.9%,16.4%,69.8%,69%,41.2%,68.8%,75.4%,92.3%,-54.4% (active),-57.5% (active)
C[C@]12O[C@H]1[C@H](O)c1c(cc(O)c3c1C(=O)c1cccc(O)c1-3)C2=O,99%,85.7%,102%,96.5%,99.1%,101%,87.8%,92.9%,104%,106%,111%,93.9%,100%,94%,123%,107%,102%,99.6%,89%,89.8%
COc1ccccc1N1CCN(CC(O)COc2c(Br)c(Br)c(Br)c3c2OC(C)(C)C3)CC1 (stereo not given),48.8%,45%,59.9%,66.1%,15.1%,-28.9% (active),55.1%,45.5%,6.05% (active),58.6%,97.2%,11%,67.2%,44.9%,40.2%,131%,29.8%,94.1%,96.9%,29.9%
CCN(CC)CCC(C(=O)O)(c1ccccc1)c1ccccc1,95.3%,106%,103%,86.5%,105%,101%,89.7%,110%,96.4%,101%,107%,102%,89.7%,99.4%,118%,93.9%,97%,93.9%,113%,97%
O=c1[nH]ccc2nc(N3CCC(O)CC3)nc(Nc3cccc(C(F)(F)F)c3)c12,62.2%,57.4%,102%,92.9%,73.4%,105%,51.7%,53.4%,58.3%,35.7%,72%,44.7%,64.5%,88.3%,54.4%,67.1%,96.8%,80.4%,16.3%,39.1%
COc1cccc(C2CC(c3cc(OC)c(OC)c(OC)c3)=NN2)c1 (stereo not given),89.6%,91.7%,99.6%,83%,93.7%,80%,80.3%,84.4%,86.9%,106%,104%,14.5%,91.6%,98%,83.8%,93%,81.8%,92.2%,99.4%,83%
CC1(C)Cc2c(Br)c(Br)c(Br)c(OCC(O)CN3CCN(c4ccccn4)CC3)c2O1 (stereo not given),80.9%,91.7%,57.6%,102%,88%,-5.32% (active),60.9%,80.4%,31.3%,114%,106%,36.4%,88.2%,57.4%,99.7%,79.1%,81.5%,95.1%,105%,99.2%
